Measurements published in publication PMC5700166.

What follows are sequences tested against T1, GST-Ap-NF-kB RHD (Exaiptasia pallida (Aiptasia), UniProt A0A913YAJ5 2-422) (assay: protein-binding microarray (PBM); PBM: ~300 nM protein, 6 mM HEPES pH 7.8, 80 mM KCl, 0.5 mM EDTA, 0.5 mM EGTA, 6% glycerol, 35 ng/ul poly-dIdC, 1% milk, 1 h, room temperature; Ap Aiptasia and Nv Nematostella (sea anemones) / Co Capsaspora / Aq Amphimedon (sponge) / Dm Drosophila / Hu human; RHD is the Rel homology domain; high values mean tight binding). Details: dsDNA, one strand shown.
T1 sequence: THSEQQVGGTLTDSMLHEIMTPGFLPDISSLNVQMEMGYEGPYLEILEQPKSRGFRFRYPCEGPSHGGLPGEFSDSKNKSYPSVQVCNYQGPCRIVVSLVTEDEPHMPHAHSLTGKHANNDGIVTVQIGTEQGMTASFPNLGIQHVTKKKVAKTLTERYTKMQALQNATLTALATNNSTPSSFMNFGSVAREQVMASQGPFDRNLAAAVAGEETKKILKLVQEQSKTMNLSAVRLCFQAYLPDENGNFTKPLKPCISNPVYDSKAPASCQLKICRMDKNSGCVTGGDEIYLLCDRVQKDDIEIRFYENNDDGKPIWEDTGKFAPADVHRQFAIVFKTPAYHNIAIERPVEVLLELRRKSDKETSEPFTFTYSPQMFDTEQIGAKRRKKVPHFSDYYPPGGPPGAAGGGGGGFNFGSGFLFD

Sequence | binding signal
CCGATTAACATCAAAATTACCCCTGATGTTAATCGGGTCTTGATTCGCTTGACGCTGCTG | 4.94 z-score
CCGATTAACATCAGAAAATCCCCTGATGTTAATCGGGTCTTGATTCGCTTGACGCTGCTG | 10.4 z-score
CCGATTAACATCAGAGAATCCCCTGATGTTAATCGGGTCTTGATTCGCTTGACGCTGCTG | 9.54 z-score
CCGATTAACATCAGGGGGCAATATGATGTTAATCGGGTCTTGATTCGCTTGACGCTGCTG | 3.43 z-score
CCGATTAACATCAAGGGGTTCCCTGATGTTAATCGGGTCTTGATTCGCTTGACGCTGCTG | 4.99 z-score
CCGATTAACATCAGGAAGCCCCCTGATGTTAATCGGGTCTTGATTCGCTTGACGCTGCTG | 6.62 z-score
CCGATTAACATCAGGGGGTTTCATGATGTTAATCGGGTCTTGATTCGCTTGACGCTGCTG | 8.25 z-score
CCGATTAACATCAGGGGAAACCCTGATGTTAATCGGGTCTTGATTCGCTTGACGCTGCTG | 10.2 z-score
CCGATTAACATCATAATCCCCCATGATGTTAATCGGGTCTTGATTCGCTTGACGCTGCTG | 7.75 z-score
CCGATTAACATCAGGGGGGATAATGATGTTAATCGGGTCTTGATTCGCTTGACGCTGCTG | 5.8 z-score
CCGATTAACATCAGGGGTTTCTATGATGTTAATCGGGTCTTGATTCGCTTGACGCTGCTG | 5.36 z-score
CCGATTAACATCAATTTCCCCCCTGATGTTAATCGGGTCTTGATTCGCTTGACGCTGCTG | 7.89 z-score
CCGATTAACATCAGATACTCCCCTGATGTTAATCGGGTCTTGATTCGCTTGACGCTGCTG | 5.47 z-score
CCGATTAACATCAATTTCCCCCATGATGTTAATCGGGTCTTGATTCGCTTGACGCTGCTG | 7.52 z-score
CCGATTAACATCAGGGAAAACCCTGATGTTAATCGGGTCTTGATTCGCTTGACGCTGCTG | 7.33 z-score
CCGATTAACATCAAAATGTCCCCTGATGTTAATCGGGTCTTGATTCGCTTGACGCTGCTG | 6.81 z-score
CCGATTAACATCACCGTTTCCCCTGATGTTAATCGGGTCTTGATTCGCTTGACGCTGCTG | 6.05 z-score
CCGATTAACATCAGGGGAACAAATGATGTTAATCGGGTCTTGATTCGCTTGACGCTGCTG | 3.88 z-score
CCGATTAACATCAAGGGGGTATCTGATGTTAATCGGGTCTTGATTCGCTTGACGCTGCTG | 6.66 z-score
CCGATTAACATCAGAAATTCCCCTGATGTTAATCGGGTCTTGATTCGCTTGACGCTGCTG | 9.89 z-score

Sequence | binding signal
CCGATTAACATCAAGGGAATTTCTGATGTTAATCGGGTCTTGATTCGCTTGACGCTGCTG | 6.34 z-score
CCGATTAACATCAGGGGAATACCTGATGTTAATCGGGTCTTGATTCGCTTGACGCTGCTG | 9.84 z-score
CCGATTAACATCAAATTTCCCCCTGATGTTAATCGGGTCTTGATTCGCTTGACGCTGCTG | 9.03 z-score
CCGATTAACATCAAAACTCCCCCTGATGTTAATCGGGTCTTGATTCGCTTGACGCTGCTG | 9.31 z-score
CCGATTAACATCAGAATCCCCCCTGATGTTAATCGGGTCTTGATTCGCTTGACGCTGCTG | 9.22 z-score
CCGATTAACATCAGGGGAGGTAATGATGTTAATCGGGTCTTGATTCGCTTGACGCTGCTG | 2.69 z-score
CCGATTAACATCAGGGGGGTTTATGATGTTAATCGGGTCTTGATTCGCTTGACGCTGCTG | 7.17 z-score
CCGATTAACATCAAAAATCCCACTGATGTTAATCGGGTCTTGATTCGCTTGACGCTGCTG | 3.51 z-score
CCGATTAACATCAACGAATCCCCTGATGTTAATCGGGTCTTGATTCGCTTGACGCTGCTG | 6.25 z-score
CCGATTAACATCAAGCAATCCCCTGATGTTAATCGGGTCTTGATTCGCTTGACGCTGCTG | 6.44 z-score
CCGATTAACATCAAGGGTATTCCTGATGTTAATCGGGTCTTGATTCGCTTGACGCTGCTG | 5.29 z-score
CCGATTAACATCAGGGGAAAAGATGATGTTAATCGGGTCTTGATTCGCTTGACGCTGCTG | 5.46 z-score
CCGATTAACATCAGGGGAATGCATGATGTTAATCGGGTCTTGATTCGCTTGACGCTGCTG | 5.82 z-score
CCGATTAACATCAGGGAAATCCATGATGTTAATCGGGTCTTGATTCGCTTGACGCTGCTG | 4.11 z-score
CCGATTAACATCAGATTTACCCCTGATGTTAATCGGGTCTTGATTCGCTTGACGCTGCTG | 3.07 z-score
CCGATTAACATCACCGTTCCCCCTGATGTTAATCGGGTCTTGATTCGCTTGACGCTGCTG | 6.48 z-score
CCGATTAACATCAGAATTTCCCATGATGTTAATCGGGTCTTGATTCGCTTGACGCTGCTG | 3.88 z-score
CCGATTAACATCAGGGGATTACCTGATGTTAATCGGGTCTTGATTCGCTTGACGCTGCTG | 9.27 z-score
CCGATTAACATCAGGGGAAGATATGATGTTAATCGGGTCTTGATTCGCTTGACGCTGCTG | 6.06 z-score
